Tg IFNy HTS: T. gondii growth inhibition with IFN-gamma, primary screen, cell-based. actives 3.8% (n = 69,000). activity change, negative = inhibition, % (concentration not given with the values). Toxoplasma gondii growth in IFN-gamma-treated host cells; hits give low values. AID 1259416, 2018; in the data active means activity change below about -70%, passing the limit was not always enough;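 further: host cells are HeLa cells infected with Toxoplasma gondii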
* = called active by the depositor; i = inactive; ! = a repeat was not active. Only a selection was taken, and hits are over-represented in it overall.

SMILES | Tg IFNy HTS
CCOC(=O)c1nc(C)nc(Sc2ccc(Cl)cc2)c1C | 11
C#C[C@]1(O)CCC2C3CCC4=CC(=O)CC[C@@H]4C3CC[C@@]21CC (stereo partly drawn) | -36
CC[C@@H](C)Nc1cc(C(=O)NC2CC3CCC(C2)N3c2ccc(C(=O)C3CC3)cn2)c(C)cc1C(N)=O (stereo partly drawn) | -63
CC1(C)CC(N(Cc2ccccn2)Cc2ccccc2OCc2ccccn2)CC(C)(C)N1 | -55
Cc1ccc(Nc2nc(C(=O)NCCc3c(C)noc3C)nc3ccccc23)cc1 | -18
CC(=O)N1CCc2cc(NC(=O)C3=NN(C4CCS(=O)(=O)C4)C(=O)CC3)ccc21 (stereo not drawn) | -2
Cc1cc(C)n(Cc2nc(-c3ccc(NC(=O)c4ccccc4F)cc3)oc2C)n1 | -41
Cc1noc(C)c1NC(=O)Nc1ccc2c(c1)C(=O)N([C@H](C)CO)C[C@@H](C)[C@@H](CN(C)S(=O)(=O)c1cccs1)OCCCC[C@H](C)O2 | -42
Cc1c(CN(C)C(=O)C(=O)N2CCCCCC2)cnn1C | -2
O=C(Nc1c(C(=O)NCc2ccncc2)[nH]c2ccccc12)c1ccc(Cl)cc1 | -34
Cn1cc(N2CC3(CCN(S(C)(=O)=O)C3)CC2=O)cn1 (stereo not drawn) | 12
COc1ccc(C2c3[nH]c4ccccc4c3CCN2C(=O)c2cccnc2)cc1 (stereo not drawn) | 256
O=C(c1ccno1)N1CC[C@H]2CN(Cc3cccc(Cl)c3)S(=O)(=O)[C@@H]2CC1 | 5
CCNc1ccnc(-c2cccc3[nH]ccc23)n1 | 36
O=C1C(=O)N2C(=C1C(=O)N1CCOCC1)c1ccccc1CC21CCCCC1 | -96*
CCOc1ccc(-c2nc(CN(C)S(=O)(=O)c3ccc(F)cc3)c(C)o2)cc1 | -30
FC(F)(F)c1cccc(CN(Cc2ccccn2)CC2CCCO2)c1 (stereo not drawn) | -10
CCCc1nc(C)cc(-c2ccc(OC)nc2)n1 | 18
CC(=O)N1CCC(C(=O)NCc2ccccc2)(N(C(=O)c2ccc(C)cc2)c2ccc(C)c(F)c2)CC1 | 6
COc1ccc(-c2noc(CC(=O)NCc3ccccc3)c2-c2ccc(OC)cc2)cc1 | -62
COc1cccc(-c2ccc(C3[C@@H]4CN(S(=O)(=O)Cc5ccccc5)C[C@H]3N4)cc2)c1 (stereo partly drawn) | -81*
Cc1cnn(CC(=O)Nc2cccc(CCc3ccncc3)c2)c1 | 13
O=c1[nH]c(SCc2c(Cl)cccc2Cl)nc2ccnn12 | 68
Cc1sc(NC(C)(C)C)nc1-c1ccc2c(c1)CCN2S(=O)(=O)c1ccccc1 | 51
Cc1ccc(C2c3[nH]c4ccccc4c3CCN2C(=O)c2cc3ccccc3[nH]2)cc1 (stereo not drawn) | -79*
SMILES | Tg IFNy HTS
O=c1[nH]cc(Nc2ccccc2)c(=O)[nH]1 | 27
N=C(N=C(N)N)N1CCOCC1 | 11
Cc1cccc(CN2C[C@H](N(C)Cc3ccco3)C3OCCCC32)n1 (stereo partly drawn) | -40
COc1ccc(CCN(C)C2CCCN(c3ncnc4nc[nH]c34)C2)cc1OC (stereo not drawn) | 1
Cc1noc(C)c1C(=O)Nc1ccc(Sc2ccccc2)nc1Sc1ccccc1 | -89*
O=C(NCCc1csc(-c2ccc(Cl)cc2)n1)c1cccc(F)c1 | -50
Cc1c(Cn2ccnc2-c2ccc3c(c2)CC(C)(C)O3)cnn1C | 27
CC(=O)c1c(C)nc(-c2ccc(C(F)(F)F)cc2)nc1SCc1ccccc1 | -78*
CCc1noc(CN(CC)C(=O)Cc2cnc3c(C)cccn23)n1 | 3
CN(C)C(=O)CN1CCC2(CC1)CN(c1cncnc1)C(=O)CO2 | 90
Cc1nnc(CNC(=O)CCSc2ccc3c(c2)OCCO3)o1 | -1
Cc1ccc(NC(=O)C(=O)NCCc2sc(-c3ccccc3)nc2C)cc1 | -3
CN1CCN(C(=O)c2cc3c(c4ccccc4n3C)n2C)CC1 | 31
CNC(=O)CN1CC2(CCN(C(=O)CC3CC3)CC2)COc2ccccc2S1(=O)=O | 18
C1=C(c2ccccc2)CC(c2ccccc2)=NN=C1c1ccccc1 | -87*
Cc1c(Cl)cccc1S(=O)(=O)NCCc1nnc(SCc2ccccc2)n1C | -54
CC(c1ccc(C(=O)NCCc2c[nH]c3ccccc23)o1)N1CCCCC1 (stereo not drawn) | 9
Cc1cc(C)n(C)c(=O)c1C(=O)N(C)Cc1cc2cc(F)ccc2[nH]1 | 9
C=CCn1c2ccccc2n2c(C(=O)CC)c(-c3ccccc3)nc12 | -98*
Cc1cc(CN(C)Cc2ccc(-n3cccn3)cc2)n[nH]1 | -3
COc1ccccc1-c1nc(Cc2noc(-c3ccccc3F)n2)c(C)o1 | -79*
O=C(O)c1c2c(nc3ccccc13)CSc1ccc(Cl)cc1-2 | 23
Cc1cc(C#N)cc(C)c1Oc1nc(Nc2ccc(C#N)cc2)nc(N)c1Br | -86*
Cn1c(CCc2ccc(NCc3cnn4cccnc34)cc2)nc2ccccc21 | 279
CC(C)NC(=O)N1CC[C@@H](N2CCN(C)CC2)[C@@H]1Cc1cnn(C)c1 | 34
SMILES | Tg IFNy HTS
CNC(=O)CN1CCC12CCN(C(=O)c1ccn(C)n1)C2 (stereo not drawn) | -45
Cc1ccncc1C(=O)N1CCCC2(CC1)CCN(CC1CC1)C2=O (stereo not drawn) | -4
COc1ccc(C(=O)NCCc2csc(-c3ccc(F)cc3)n2)c(OC)c1 | -97*
O=C1CSC(c2ccccc2)N1Nc1nc(N2CCOCC2)nc(N2CCOCC2)n1 (stereo not drawn) | -14
Cc1noc(C)c1C(=O)OCc1ccc(-c2ccc(F)cc2F)o1 | 28
Cc1ccc(CN2CCC3(CC2)C(=O)N(Cc2csc(C)n2)CCN3C)o1 | 10
CC(=O)[C@H]1CCC2C3CC=C4C[C@@H](OC(=O)CCC(=O)O)CC[C@]4(C)C3CC[C@@]21C (stereo partly drawn) | -1
CC(C)C[C@@H](C(=O)N[C@H](C(=O)OC1CCCC1)c1ccccc1)[C@H](O)C(=O)NO | -85*
CCn1c(CNC(=O)C2CCC2)nc2c1CN(S(=O)(=O)c1ccc(C)cc1)CC2 | 90
Cc1cc(C(F)(F)F)nn1CC(=O)Nc1sc2c(c1C#N)CCC(C(C)(C)C)C2 (stereo not drawn) | 3
Cc1oc(-c2ccc(OC(C)C)cc2)nc1CSc1nc2ncccc2o1 | -96*
COc1cccc(CN2CCc3nc(SCc4nc(-c5ccccc5)oc4C)[nH]c(=O)c3C2)c1 | 19
COCC(=O)N1CCc2c([nH]c3ccccc23)C1c1ccc(Cl)cc1 (stereo not drawn) | -16
CCn1c(CCNC(=O)Cc2c(F)cccc2Cl)nnc1SC | -3
CCc1nc(OCC(=O)Nc2cc(Cl)ccc2Cl)c2ccccc2n1 | -38
CCOCC(=O)N1CCO[C@H]2[C@H]1CC[C@H]2OCCN1CCCC1 | 0
COc1cccc(-c2cn3nc(-c4cccs4)sc3n2)c1 | i
Cc1ccc2[nH]cc(CN3CCCC(OCc4cccnc4)C3)c2c1 (stereo not drawn) | 19
OCCOc1cccc(CN2CCCC2c2nc(-c3ccccc3)no2)c1 (stereo not drawn) | 9

Screening data from PubChem.
